Our source for the inhibition values is ChEMBL document CHEMBL1961873, “Compounds: GSK PKIS; Assays: Nanosyn kinase panel” (2012).

Assay [1] has as its target RAC-alpha serine/threonine-protein kinase (Homo sapiens) (UniProt P31749). The note with it: at 0.1 µM.
For assay [2] the target is unchanged. The note with it: at 1 µM.
Assay [3] addresses RAC-beta serine/threonine-protein kinase (Homo sapiens) (UniProt P31751). The conditions noted are these: at 0.1 µM.
For assay [4] the target is unchanged. The conditions noted are these: at 1 µM.
The target in assay [5] is RAC-gamma serine/threonine-protein kinase (Homo sapiens) (UniProt Q9Y243). The note with it: at 0.1 µM.
Assay [6] shares this target. The note with it: at 1 µM.
Assay [7] addresses G protein-coupled receptor kinase 6 (Homo sapiens) (UniProt P43250). The note with it: at 0.1 µM.
The target is the same in assay [8]. The conditions noted are these: at 1 µM.
Assay [9] deals with T1, Rhodopsin kinase GRK7 (Homo sapiens) (UniProt Q8WTQ7).
T1 sequence (whole entry): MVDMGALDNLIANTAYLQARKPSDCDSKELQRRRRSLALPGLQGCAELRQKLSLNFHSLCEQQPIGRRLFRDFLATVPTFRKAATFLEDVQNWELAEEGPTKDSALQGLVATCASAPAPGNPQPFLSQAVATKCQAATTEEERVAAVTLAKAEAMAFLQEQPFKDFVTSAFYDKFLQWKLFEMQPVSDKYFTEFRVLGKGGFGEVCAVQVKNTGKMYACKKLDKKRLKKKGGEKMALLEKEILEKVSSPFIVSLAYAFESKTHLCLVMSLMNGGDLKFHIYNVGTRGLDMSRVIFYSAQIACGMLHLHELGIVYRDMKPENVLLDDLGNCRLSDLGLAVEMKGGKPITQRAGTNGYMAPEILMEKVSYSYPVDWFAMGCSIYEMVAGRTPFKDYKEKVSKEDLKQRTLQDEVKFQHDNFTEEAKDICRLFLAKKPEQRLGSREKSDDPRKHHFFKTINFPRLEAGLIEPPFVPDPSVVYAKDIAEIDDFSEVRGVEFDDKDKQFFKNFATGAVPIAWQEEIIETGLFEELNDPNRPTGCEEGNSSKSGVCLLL
The conditions noted are these: at 0.1 µM.

The target of assay [10] is T1, Rhodopsin kinase GRK7 (Homo sapiens). The note with it: at 1 µM.
In assay [11] the target is Serine/threonine-protein kinase MRCK alpha (Homo sapiens) (UniProt Q5VT25). The conditions noted are these: at 0.1 µM.
The target is the same in assay [12]. The note with it: at 1 µM.
Assay [13] deals with Serine/threonine-protein kinase MRCK beta (Homo sapiens) (UniProt Q9Y5S2). The note with it: at 0.1 µM.
Assay [14] shares this target. The note with it: at 1 µM.
For assay [15], the target named is Ribosomal protein S6 kinase alpha-5 (Homo sapiens) (UniProt O75582). The note with it: at 0.1 µM.
The target is the same in assay [16]. The note with it: at 1 µM.
Assay [17] deals with Ribosomal protein S6 kinase alpha-4 (Homo sapiens) (UniProt O75676). The conditions noted are these: at 0.1 µM.
For assay [18] the target is unchanged. The note with it: at 1 µM.
The target of assay [19] is Ribosomal protein S6 kinase beta-1 (Homo sapiens) (UniProt P23443). The note with it: at 0.1 µM.
For assay [20] the target is unchanged. The note with it: at 1 µM.

Sequence of Serine/threonine-protein kinase MRCK alpha (Homo sapiens) (Q5VT25 whole entry): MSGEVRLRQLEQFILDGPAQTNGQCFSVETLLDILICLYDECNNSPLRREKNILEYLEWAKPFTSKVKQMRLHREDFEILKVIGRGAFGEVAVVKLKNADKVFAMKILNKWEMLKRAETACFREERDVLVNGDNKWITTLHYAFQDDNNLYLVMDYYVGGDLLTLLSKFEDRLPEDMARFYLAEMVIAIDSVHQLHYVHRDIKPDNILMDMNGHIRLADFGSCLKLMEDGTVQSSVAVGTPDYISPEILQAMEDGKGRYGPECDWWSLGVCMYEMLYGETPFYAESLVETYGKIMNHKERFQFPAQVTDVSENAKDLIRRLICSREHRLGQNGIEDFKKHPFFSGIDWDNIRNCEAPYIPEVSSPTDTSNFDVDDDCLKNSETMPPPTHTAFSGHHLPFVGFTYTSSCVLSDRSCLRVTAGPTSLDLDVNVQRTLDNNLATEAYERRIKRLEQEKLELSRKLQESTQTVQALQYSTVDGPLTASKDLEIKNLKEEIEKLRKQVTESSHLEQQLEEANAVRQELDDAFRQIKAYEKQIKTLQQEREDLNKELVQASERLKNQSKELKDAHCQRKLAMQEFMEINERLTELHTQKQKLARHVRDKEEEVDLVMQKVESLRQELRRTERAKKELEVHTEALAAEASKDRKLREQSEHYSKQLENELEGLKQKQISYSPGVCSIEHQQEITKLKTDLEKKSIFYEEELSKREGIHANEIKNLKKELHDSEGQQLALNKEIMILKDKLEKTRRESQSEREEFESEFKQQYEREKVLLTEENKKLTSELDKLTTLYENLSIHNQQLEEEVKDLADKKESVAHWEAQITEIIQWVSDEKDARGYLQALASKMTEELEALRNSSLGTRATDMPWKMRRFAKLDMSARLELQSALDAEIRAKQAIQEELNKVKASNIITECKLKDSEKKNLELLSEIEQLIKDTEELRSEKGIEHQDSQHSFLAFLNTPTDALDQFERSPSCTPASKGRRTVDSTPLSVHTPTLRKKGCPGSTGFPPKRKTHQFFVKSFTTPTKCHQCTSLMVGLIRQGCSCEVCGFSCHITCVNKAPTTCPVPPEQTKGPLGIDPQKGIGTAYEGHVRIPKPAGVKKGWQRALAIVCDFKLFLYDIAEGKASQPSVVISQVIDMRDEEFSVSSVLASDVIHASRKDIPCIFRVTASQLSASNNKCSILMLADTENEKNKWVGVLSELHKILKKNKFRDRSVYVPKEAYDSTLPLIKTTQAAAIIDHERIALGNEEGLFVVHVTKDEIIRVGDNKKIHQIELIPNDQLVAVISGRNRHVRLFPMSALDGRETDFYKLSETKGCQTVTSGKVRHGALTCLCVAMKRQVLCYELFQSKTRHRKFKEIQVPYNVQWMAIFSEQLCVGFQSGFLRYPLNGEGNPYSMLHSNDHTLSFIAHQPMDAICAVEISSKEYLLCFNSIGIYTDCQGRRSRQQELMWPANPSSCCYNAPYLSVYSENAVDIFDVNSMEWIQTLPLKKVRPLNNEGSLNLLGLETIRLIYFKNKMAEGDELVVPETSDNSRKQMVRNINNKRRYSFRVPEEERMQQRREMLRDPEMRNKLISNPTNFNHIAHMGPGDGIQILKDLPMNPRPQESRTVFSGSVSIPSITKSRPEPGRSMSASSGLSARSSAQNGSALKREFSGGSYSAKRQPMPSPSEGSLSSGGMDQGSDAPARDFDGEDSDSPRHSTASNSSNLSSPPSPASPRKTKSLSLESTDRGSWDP
Sequence of RAC-beta serine/threonine-protein kinase (Homo sapiens) (P31751 whole entry): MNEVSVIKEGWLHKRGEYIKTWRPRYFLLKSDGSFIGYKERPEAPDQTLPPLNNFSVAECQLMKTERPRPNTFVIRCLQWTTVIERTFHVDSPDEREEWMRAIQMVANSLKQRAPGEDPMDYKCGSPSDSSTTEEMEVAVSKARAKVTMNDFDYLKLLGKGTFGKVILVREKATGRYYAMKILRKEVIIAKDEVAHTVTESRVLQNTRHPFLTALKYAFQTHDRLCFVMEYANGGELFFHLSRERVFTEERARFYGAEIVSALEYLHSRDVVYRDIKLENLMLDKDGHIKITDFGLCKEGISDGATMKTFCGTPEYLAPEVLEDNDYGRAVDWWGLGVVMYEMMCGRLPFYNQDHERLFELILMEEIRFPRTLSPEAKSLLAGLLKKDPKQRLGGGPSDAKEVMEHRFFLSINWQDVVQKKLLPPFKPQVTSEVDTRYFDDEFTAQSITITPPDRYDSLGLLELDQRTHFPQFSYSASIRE
Sequence of RAC-gamma serine/threonine-protein kinase (Homo sapiens) (Q9Y243 whole entry): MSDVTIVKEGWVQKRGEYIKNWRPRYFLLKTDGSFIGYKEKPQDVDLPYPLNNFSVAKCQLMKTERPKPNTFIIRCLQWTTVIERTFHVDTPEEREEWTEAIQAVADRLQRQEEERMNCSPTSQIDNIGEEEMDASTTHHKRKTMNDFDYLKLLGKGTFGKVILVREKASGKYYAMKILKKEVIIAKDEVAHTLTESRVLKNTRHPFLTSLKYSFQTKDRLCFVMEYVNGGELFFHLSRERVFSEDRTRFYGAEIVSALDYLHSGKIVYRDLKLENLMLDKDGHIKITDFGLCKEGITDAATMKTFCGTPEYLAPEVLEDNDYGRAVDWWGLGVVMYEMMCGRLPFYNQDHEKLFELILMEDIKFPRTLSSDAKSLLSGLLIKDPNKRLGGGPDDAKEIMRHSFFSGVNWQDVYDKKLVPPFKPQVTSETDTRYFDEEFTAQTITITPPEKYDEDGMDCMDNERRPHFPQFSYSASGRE
Sequence of Ribosomal protein S6 kinase alpha-5 (Homo sapiens) (O75582 whole entry, looked up): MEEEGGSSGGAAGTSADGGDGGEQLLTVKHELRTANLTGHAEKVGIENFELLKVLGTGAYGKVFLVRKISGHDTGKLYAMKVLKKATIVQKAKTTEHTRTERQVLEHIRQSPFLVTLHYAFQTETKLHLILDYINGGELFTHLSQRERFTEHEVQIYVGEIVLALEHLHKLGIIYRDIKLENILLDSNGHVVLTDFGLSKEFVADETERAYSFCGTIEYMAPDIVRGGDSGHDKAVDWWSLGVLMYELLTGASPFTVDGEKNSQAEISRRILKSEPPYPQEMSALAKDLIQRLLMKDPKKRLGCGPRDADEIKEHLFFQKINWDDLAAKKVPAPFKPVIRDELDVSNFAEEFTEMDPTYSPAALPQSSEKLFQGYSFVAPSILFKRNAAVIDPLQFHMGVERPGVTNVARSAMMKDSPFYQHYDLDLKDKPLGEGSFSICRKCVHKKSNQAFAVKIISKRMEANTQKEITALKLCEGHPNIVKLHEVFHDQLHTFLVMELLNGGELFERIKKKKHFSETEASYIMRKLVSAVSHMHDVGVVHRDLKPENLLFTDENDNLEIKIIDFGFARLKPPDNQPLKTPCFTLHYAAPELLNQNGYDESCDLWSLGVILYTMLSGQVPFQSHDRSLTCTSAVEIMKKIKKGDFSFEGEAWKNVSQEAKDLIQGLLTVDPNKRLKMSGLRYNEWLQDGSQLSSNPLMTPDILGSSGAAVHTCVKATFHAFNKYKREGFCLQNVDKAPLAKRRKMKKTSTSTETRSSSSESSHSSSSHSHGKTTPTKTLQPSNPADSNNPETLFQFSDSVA
Sequence of G protein-coupled receptor kinase 6 (Homo sapiens) (P43250 whole entry, looked up): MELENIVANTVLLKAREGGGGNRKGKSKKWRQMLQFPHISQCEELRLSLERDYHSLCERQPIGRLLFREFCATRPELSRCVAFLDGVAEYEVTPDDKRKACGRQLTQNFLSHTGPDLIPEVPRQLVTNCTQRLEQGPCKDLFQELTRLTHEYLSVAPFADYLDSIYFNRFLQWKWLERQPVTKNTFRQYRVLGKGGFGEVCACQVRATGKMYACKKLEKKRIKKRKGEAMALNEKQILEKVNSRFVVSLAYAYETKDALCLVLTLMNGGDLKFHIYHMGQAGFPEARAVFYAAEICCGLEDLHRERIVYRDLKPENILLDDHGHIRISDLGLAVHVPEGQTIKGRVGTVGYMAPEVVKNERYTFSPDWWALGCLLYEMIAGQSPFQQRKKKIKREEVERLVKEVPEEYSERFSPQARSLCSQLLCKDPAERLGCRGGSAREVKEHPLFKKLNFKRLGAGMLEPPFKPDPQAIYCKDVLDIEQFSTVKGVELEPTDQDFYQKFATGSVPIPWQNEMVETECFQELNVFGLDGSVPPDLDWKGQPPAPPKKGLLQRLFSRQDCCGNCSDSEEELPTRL
Sequence of RAC-alpha serine/threonine-protein kinase (Homo sapiens) (P31749 whole entry): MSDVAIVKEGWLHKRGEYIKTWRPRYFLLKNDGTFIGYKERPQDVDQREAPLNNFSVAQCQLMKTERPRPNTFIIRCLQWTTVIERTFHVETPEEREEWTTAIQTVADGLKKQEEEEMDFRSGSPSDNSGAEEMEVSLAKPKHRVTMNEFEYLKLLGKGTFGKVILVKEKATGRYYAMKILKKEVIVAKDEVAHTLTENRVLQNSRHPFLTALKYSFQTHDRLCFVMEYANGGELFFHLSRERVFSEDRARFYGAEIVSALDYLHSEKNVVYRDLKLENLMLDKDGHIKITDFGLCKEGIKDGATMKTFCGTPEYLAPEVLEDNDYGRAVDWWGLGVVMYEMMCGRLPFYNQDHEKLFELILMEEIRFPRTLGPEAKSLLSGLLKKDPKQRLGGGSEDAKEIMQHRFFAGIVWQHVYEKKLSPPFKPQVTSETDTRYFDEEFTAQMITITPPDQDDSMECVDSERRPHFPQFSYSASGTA
Sequence of Ribosomal protein S6 kinase beta-1 (Homo sapiens) (P23443 whole entry, looked up): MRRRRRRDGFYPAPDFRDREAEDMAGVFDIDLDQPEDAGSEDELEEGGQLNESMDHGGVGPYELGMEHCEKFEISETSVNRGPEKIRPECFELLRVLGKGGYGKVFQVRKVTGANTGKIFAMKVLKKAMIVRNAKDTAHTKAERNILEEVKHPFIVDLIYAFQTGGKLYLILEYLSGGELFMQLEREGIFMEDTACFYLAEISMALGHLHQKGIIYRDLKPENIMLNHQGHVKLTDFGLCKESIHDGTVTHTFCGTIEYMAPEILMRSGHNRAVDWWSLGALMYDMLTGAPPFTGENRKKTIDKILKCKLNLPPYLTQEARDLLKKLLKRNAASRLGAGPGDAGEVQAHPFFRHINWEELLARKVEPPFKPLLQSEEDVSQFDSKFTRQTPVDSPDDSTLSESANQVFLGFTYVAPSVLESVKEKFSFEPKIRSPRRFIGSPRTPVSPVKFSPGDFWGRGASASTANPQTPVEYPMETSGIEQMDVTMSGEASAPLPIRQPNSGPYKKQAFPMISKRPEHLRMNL

In the case of `NS(=O)(=O)c1ccc(Nc2cc(-c3cccc(O)c3)n[nH]2)cc1`, the inhibition was 0.91% in assay [1]; 0.58% in assay [2]; 1.64% in assay [3]; 3.28% in assay [4]; 2.49% in assay [5]; 1.75% in assay [6]. For the same compound, the inhibition was 1.19% in assay [7]; 3.55% in assay [8]; 3.02% in assay [9]; 5.39% in [10]; 0.59% in [11]; 0.11% in assay [12]. Besides, the inhibition in assay [13] came to 0.64%; in assay [14], 1.33%; in assay [15] it was 5.25%; in [16], 5.94%; in [17], 2.94%; in assay [18], 9.16%. In addition, the inhibition in assay [19] worked out at 0.39%; in assay [20] it was 2.83%.
For `COc1cccc(-n2ncc3c(N/N=C/c4ccc(S(C)(=O)=O)cc4)ncnc32)c1`, the inhibition in [1] is -3.17%; in [2], -2.91%; in assay [3], -3.17%; in assay [4], -2.73%; in assay [5], -8.29%; in assay [6], -3.66%. In addition, the inhibition in assay [7] is 1.17%; in assay [8] it was -1.78%; in [9], -0.35%; in assay [10], 0.56%; in assay [11] it was -0.29%; in [12], -0.45%. The inhibition is 0.04% in [13]; 0.16% in assay [14]; -1.19% in assay [15]; -0.55% in assay [16]; 1.78% in assay [17]; 2.04% in assay [18]. Moreover, the inhibition in [19] came out at 1.23%; in assay [20], 5.85%.
On to `O=C1Nc2ccccc2/C1=C/Nc1ccc2[nH]c(=O)[nH]c2c1`, for which the inhibition in assay [1] amounted to 0.44%; in assay [2] it was 0.45%; in [3], 1.75%; in assay [4], 2.21%; in assay [5], 1%; in [6] it was 1.86%. Besides, the inhibition in assay [7] is 8.17%; in assay [8], 23.7%; in assay [9] it was 4.17%; in [10], 15.9%; in assay [11], -0.3%; in assay [12], 1.93%. In addition, the inhibition in assay [13] was -0.63%; in assay [14], -1.04%; in assay [15], 3.99%; in assay [16] it was 5.92%; in [17], 3.86%; in assay [18], 16.6%. The figures for the inhibition in assay [19] and in assay [20] were 2.55% and 11.1%, respectively.
On to `Nc1ccc(C#Cc2cncnc2Nc2ccc(OCc3cccc(F)c3)c(Cl)c2)cc1`, for which the inhibition in [1] came out at 0.15%; in [2], 1.42%; in assay [3] it was 1.06%; in assay [4] it was 1.24%; in [5] it was 0.3%; in assay [6], 2.19%. The inhibition is 0.63% in assay [7]; 0.83% in assay [8]; 5.58% in assay [9]; 1.26% in assay [10]; -1.73% in [11]; 0.19% in assay [12]. The inhibition in assay [13] is 1.04%; in [14], 1.18%; in assay [15], 1.3%; in assay [16] it was -0.19%; in assay [17], 1.93%; in assay [18] it was 3.14%. The inhibition in assay [19] was 0.9%; in assay [20], 0.85%.
On to `Oc1cccc(-c2nc(-c3ccccc3)[nH]c2-c2ccncc2)c1`, for which the inhibition in assay [1] was -0.1%; in assay [2] it was 1.39%; in assay [3], 2.18%; in [4], 2.47%; in assay [5], 0.82%; in assay [6] it was 3.85%. The inhibition in assay [7] was 6.53%; in assay [8], 4.9%; in assay [9], 1.3%; in assay [10], -0.71%; in assay [11] it was -0.93%; in assay [12], 2.63%. In addition, the inhibition is -0.32% in assay [13]; 0.92% in [14]; 3.05% in assay [15]; 4.64% in assay [16]; 1.9% in assay [17]; 3.89% in [18]. The inhibition is 1.55% in assay [19] and 6.44% in assay [20].
Consider `NS(=O)(=O)c1ccc(-c2cc3ccncc3cc2OCc2ccccc2)cc1`, for which the inhibition in assay [1] is 0.08%; in [2] it was 0.83%; in [3] it was 1.46%; in assay [4], 1.66%; in assay [5], 0.51%; in [6], 2.2%. Moreover, the inhibition was 2.02% in assay [7]; 8.2% in assay [8]; 1.52% in assay [9]; 6.27% in assay [10]; -0.66% in [11]; -1.1% in assay [12]. The inhibition in assay [13] is -1.66%; in assay [14], -2.27%; in assay [15], 1.89%; in assay [16], 0.96%; in [17], 1.86%; in assay [18], 2.64%. Also, the values for the inhibition in assay [19] and in [20] were 1.3% and 2.04%, respectively.
Regarding `COc1cccc(-n2ncc3c(N/N=C/c4ccc(C)cc4)ncnc32)c1`, the inhibition stood at 1.26% in assay [1]; 0.76% in [2]; 1.76% in assay [3]; 1.75% in assay [4]; 0.43% in [5]; 1.94% in assay [6]. Moreover, the inhibition in assay [7] was 4.73%; in [8] it was 5.93%; in [9], 11.7%; in [10], 7.9%; in assay [11], 4.17%; in assay [12], 5.98%. The inhibition is 1.06% in assay [13]; 1.73% in assay [14]; -3.87% in assay [15]; -2.7% in assay [16]; 3.45% in [17]; 5.55% in assay [18]. In addition, the inhibition in [19] was determined as 2.62%; in assay [20], 3.95%.

Usually inhibition stands for the relative decrease from the control value, in per cent.
